Assay results: PubChem BioAssay (EPA / NIEHS)
The source made the active and inactive calls. Rule for the calls: active = hit-call score of the fitted dose curve at least 0.9, where 1 is the maximum; inactive = score below 0.9.

Key:
Conditions in all cases: mRNA level, 48 h; actives raise or lower the signal
[1] = read-out: 3-Hydroxy-3-Methylglutaryl-CoA Synthase 2 (HMGCS2), HMGCS2 (gene 3158); test: LTEA_HepaRG_HMGCS2: Life Technologies and Expression Analysis (LTEA) Assay for 3-Hydroxy-3-Methylglutaryl-CoA Synthase 2 (HMGCS2) using HepaRG (AID 2283504)
Method in brief: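 Human HepaRG cells in serum-free induction medium were exposed in duplicate for 48 h to 8-point half-log series from 100 uM top in 0.5% DMSO. HMGCS2 mRNA measured by TaqMan qRT-PCR, normalised to ACTB, GAPDH, POLR2A; bidirectional fit versus DMSO.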

HGF (gene 3082) = test: LTEA_HepaRG_HGF: Life Technologies and Expression Analysis (LTEA) Assay for Hepatocyte Growth Facto (HGF) using HepaRG (AID 2283505)
Method in brief: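 Differentiated HepaRG cells in serum-free induction medium exposed 48 h in duplicate, 8 half-log concentrations from 100 uM in 0.5% DMSO. HGF mRNA by qRT-PCR, normalised to ACTB, GAPDH, POLR2A; bidirectional fitting.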

[2] = read-out: Insulin Like Growth Factor 1 (IGF1), IGF1 (gene 3479); test: LTEA_HepaRG_IGF1: Life Technologies and Expression Analysis (LTEA) Assay for Insulin Like Growth Factor 1 (IGF1) using HepaRG (AID 2283506)
Method in brief: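 Endpoint: IGF1 mRNA change by qRT-PCR, housekeeping-normalized, fitted bidirectionally relative to 0.5% DMSO vehicle. Human HepaRG cells were treated 48 h in serum-free induction medium, eight half-log concentrations topping at 100 uM.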

[3] = read-out: Intercellular Adhesion Molecule 1 (ICAM1), ICAM1 (gene 3383); test: LTEA_HepaRG_ICAM1: Life Technologies and Expression Analysis (LTEA) Assay for Intercellular Adhesion Molecule 1 (ICAM1) using HepaRG (AID 2283507)
Method in brief: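 Differentiated human HepaRG cells in serum-free induction medium exposed 48 h in duplicate to 8 half-log concentrations (top 100 uM, 0.5% DMSO). ICAM1 mRNA quantified by TaqMan qRT-PCR, normalized to ACTB, GAPDH and POLR2A; bidirectional fitting versus DMSO.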

[4] = read-out: Insulin-like growth factor-binding protein 1 (IGFBP1), IGFBP1 (gene 3484); test: LTEA_HepaRG_IGFBP1: Life Technologies and Expression Analysis (LTEA) Assay for Insulin-like growth factor-binding protein 1 (IGFBP1) using HepaRG (AID 2283508)
Method in brief: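 HepaRG cells, plated 48 h then switched to serum-free induction medium, exposed in duplicate for 48 h to 8-point half-log series from 100 uM in 0.5% DMSO. mRNA measured by qRT-PCR, normalized to ACTB/GAPDH/POLR2A; bidirectional fit versus DMSO.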

[5] = read-out: Interleukin 6 (IL6), IL6 (gene 3569); test: LTEA_HepaRG_IL6: Life Technologies and Expression Analysis (LTEA) Assay for Interleukin 6 (IL6) using HepaRG (AID 2283509)
Method in brief: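 Transcript levels, normalized to three housekeeping genes, were quantified by qRT-PCR after 48 h chemical treatment of HepaRG cells. Eight-point half-log series from 100 uM in 0.5% DMSO, duplicates. Fitted both directions against DMSO baseline.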

[6] = read-out: Interleukin 6 Receptor (IL6R), IL6R (gene 3570); test: LTEA_HepaRG_IL6R: Life Technologies and Expression Analysis (LTEA) Assay for Interleukin 6 Receptor (IL6R) using HepaRG (AID 2283510)
Method in brief: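 In this HepaRG screen, test chemicals act on cells for 48 h at up to 100 uM (eight half-log points, duplicate wells). IL6R expression is quantified by qRT-PCR after normalization to ACTB, GAPDH and POLR2A, with DMSO as baseline.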

[7] = read-out: Potassium channel subfamily K member 1 (KCNK1), KCNK1 (gene 3775); test: LTEA_HepaRG_KCNK1: Life Technologies and Expression Analysis (LTEA) Assay for Potassium channel subfamily K member 1 (KCNK1) using HepaRG (AID 2283511)
Method in brief: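 KCNK1 transcript measured by TaqMan qRT-PCR against three housekeeping genes, after HepaRG cells were treated 48 h with eight half-log concentrations (top 100 uM, 0.5% DMSO). Curves fitted bidirectionally relative to vehicle.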

[8] = read-out: Keratin 19 (KRT19), KRT19 (gene 3880); test: LTEA_HepaRG_KRT19: Life Technologies and Expression Analysis (LTEA) Assay for Keratin 19 (KRT19) using HepaRG (AID 2283512)
Method in brief: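 Differentiated HepaRG cells in serum-free induction medium, exposed 48 h in duplicate to 8 half-log concentrations up to 100 uM in 0.5% DMSO. KRT19 mRNA by qRT-PCR, normalized to ACTB, GAPDH, POLR2A; bidirectional fit vs DMSO.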

[9] = read-out: JUN Transcription Factor, JUN (gene 3725); test: LTEA_HepaRG_JUN: Life Technologies and Expression Analysis (LTEA) Assay for JUN Transcription Factor using HepaRG (AID 2283513)
Method in brief: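 Gene-expression endpoint: JUN mRNA (qRT-PCR, normalized to three reference genes) in HepaRG cultures treated 48 h with chemicals, duplicate wells, 100 uM maximum with half-log dilutions; bidirectional fitting relative to 0.5% DMSO.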

[10] = read-out: Lipase C (LIPC), LIPC (gene 3990); test: LTEA_HepaRG_LIPC: Life Technologies and Expression Analysis (LTEA) Assay for Lipase C (LIPC) using HepaRG (AID 2283514)
Method in brief: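 LIPC expression was quantified by qRT-PCR against three housekeeping genes (ACTB, GAPDH, POLR2A). Differentiated human HepaRG cells received eight half-log doses (top 100 uM, 0.5% DMSO) in duplicate for 48 h; fitting bidirectional relative to DMSO.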

[11] = read-out: Lipoprotein lipase (LPL), LPL (gene 4023); test: LTEA_HepaRG_LPL: Life Technologies and Expression Analysis (LTEA) Assay for Lipoprotein lipase (LPL) using HepaRG (AID 2283515)
Method in brief: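 LPL transcript levels quantified by TaqMan qRT-PCR against three housekeeping genes after 48 h chemical treatment of HepaRG cells. Eight-point half-log series from 100 uM in 0.5% DMSO, tested in duplicate; bidirectional fitting versus vehicle.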

[12] = read-out: MicroRNA 122 (MIR122), gene 406906; test: LTEA_HepaRG_MIR122: Life Technologies and Expression Analysis (LTEA) Assay for MicroRNA 122 (MIR122) using HepaRG (AID 2283516); note: the transcript read is the microRNA miR-122
Method in brief: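 Changes in transcript abundance, up or down relative to 0.5% DMSO vehicle, were scored after 48 h chemical treatment of HepaRG cells (maximum 100 uM). Quantification used TaqMan qRT-PCR normalized to housekeeping genes.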

[13] = read-out: matrix metalloproteinase-10 (MMP10), MMP10 (gene 4319); test: LTEA_HepaRG_MMP10: Life Technologies and Expression Analysis (LTEA) Assay for matrix metalloproteinase-10 (MMP10) using HepaRG (AID 2283517)
Method in brief: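 Expression measured by TaqMan qRT-PCR with ACTB/GAPDH/POLR2A normalisation after 48 h chemical exposure of HepaRG cells. Eight half-log concentrations, top 100 uM, 0.5% DMSO vehicle, duplicates; gain or loss fitted against vehicle.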

MYC, MYC (gene 4609) = test: LTEA_HepaRG_MYC: Life Technologies and Expression Analysis (LTEA) Assay for MYC using HepaRG (AID 2283518)
Method in brief: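 Differentiated HepaRG cells exposed 48 h in serum-free induction medium to 8 concentrations (top 100 uM, half-log steps; 0.5% DMSO), duplicate. MYC mRNA measured by Fluidigm qRT-PCR, normalized to ACTB, GAPDH, POLR2A; bidirectional fit versus DMSO.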

[14] = read-out: matrix metalloproteinase-3 (MMP3), MMP3 (gene 4314); test: LTEA_HepaRG_MMP3: Life Technologies and Expression Analysis (LTEA) Assay for matrix metalloproteinase-3 (MMP3) using HepaRG (AID 2283519)
Method in brief: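 Fluidigm-based TaqMan qRT-PCR, normalized to ACTB, GAPDH and POLR2A and fitted bidirectionally versus 0.5% DMSO, measured transcript levels. Treatment: duplicate 48 h exposures of HepaRG cells, ~100,000/well, to eight half-log concentrations topping at 100 uM.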

[15] = read-out: Paternally Expressed 10 (PEG10), PEG10 (gene 23089); test: LTEA_HepaRG_PEG10: Life Technologies and Expression Analysis (LTEA) Assay for Paternally Expressed 10 (PEG10) using HepaRG (AID 2283520)
Method in brief: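 After 48 h exposure of differentiated HepaRG cells (0.5% DMSO vehicle, eight concentrations up to 100 uM, duplicates), PEG10 mRNA was measured by TaqMan qRT-PCR. Values were normalised to endogenous control genes and analysed bidirectionally against vehicle.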

[16] = read-out: Nuclear factor NF-kappa-B p105 subunit (Homo sapiens) (UniProt P19838); test: LTEA_HepaRG_NFKB1: Life Technologies and Expression Analysis (LTEA) Assay for Nuclear Factor Kappa B Subunit 1 (NFKB1) using HepaRG (AID 2283521);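 note: TaqMan qRT-PCR transcript normalised to ACTB GAPDH and POLR2A housekeeping genes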
Method in brief: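 NFKB1 transcript was measured by TaqMan qRT-PCR on Fluidigm arrays, normalised to three housekeeping genes and fitted in both directions against 0.5% DMSO. HepaRG cells were dosed in duplicate for 48 h in serum-free induction medium, eight half-log steps from 100 uM.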

[17] = read-out: Protein phosphatase 2A (PPP2R4), PTPA (gene 5524); test: LTEA_HepaRG_PPP2R4: Life Technologies and Expression Analysis (LTEA) Assay for Protein phosphatase 2A (PPP2R4) using HepaRG (AID 2283522)
Method in brief: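 Using HepaRG cultures maintained in 0.5% DMSO, chemicals are tested 48 h at up to 100 uM in duplicate. Induction or suppression of PPP2R4 mRNA, measured by qRT-PCR, is fitted bidirectionally against the vehicle baseline.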

[18] = read-out: Phosphatase and tensin (PTEN), PTEN (gene 5728); test: LTEA_HepaRG_PTEN: Life Technologies and Expression Analysis (LTEA) Assay for Phosphatase and tensin (PTEN) using HepaRG (AID 2283523)
Method in brief: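 Read-out: TaqMan qRT-PCR of PTEN transcript, normalized to three housekeeping genes, fitted in both directions against 0.5% DMSO. Differentiated human HepaRG cultures received chemicals for 48 h, eight-point half-log series topping at 100 uM.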

Measured: outcome

Nuclear factor NF-kappa-B p105 subunit (Homo sapiens), sequence (P19838 whole entry, looked up): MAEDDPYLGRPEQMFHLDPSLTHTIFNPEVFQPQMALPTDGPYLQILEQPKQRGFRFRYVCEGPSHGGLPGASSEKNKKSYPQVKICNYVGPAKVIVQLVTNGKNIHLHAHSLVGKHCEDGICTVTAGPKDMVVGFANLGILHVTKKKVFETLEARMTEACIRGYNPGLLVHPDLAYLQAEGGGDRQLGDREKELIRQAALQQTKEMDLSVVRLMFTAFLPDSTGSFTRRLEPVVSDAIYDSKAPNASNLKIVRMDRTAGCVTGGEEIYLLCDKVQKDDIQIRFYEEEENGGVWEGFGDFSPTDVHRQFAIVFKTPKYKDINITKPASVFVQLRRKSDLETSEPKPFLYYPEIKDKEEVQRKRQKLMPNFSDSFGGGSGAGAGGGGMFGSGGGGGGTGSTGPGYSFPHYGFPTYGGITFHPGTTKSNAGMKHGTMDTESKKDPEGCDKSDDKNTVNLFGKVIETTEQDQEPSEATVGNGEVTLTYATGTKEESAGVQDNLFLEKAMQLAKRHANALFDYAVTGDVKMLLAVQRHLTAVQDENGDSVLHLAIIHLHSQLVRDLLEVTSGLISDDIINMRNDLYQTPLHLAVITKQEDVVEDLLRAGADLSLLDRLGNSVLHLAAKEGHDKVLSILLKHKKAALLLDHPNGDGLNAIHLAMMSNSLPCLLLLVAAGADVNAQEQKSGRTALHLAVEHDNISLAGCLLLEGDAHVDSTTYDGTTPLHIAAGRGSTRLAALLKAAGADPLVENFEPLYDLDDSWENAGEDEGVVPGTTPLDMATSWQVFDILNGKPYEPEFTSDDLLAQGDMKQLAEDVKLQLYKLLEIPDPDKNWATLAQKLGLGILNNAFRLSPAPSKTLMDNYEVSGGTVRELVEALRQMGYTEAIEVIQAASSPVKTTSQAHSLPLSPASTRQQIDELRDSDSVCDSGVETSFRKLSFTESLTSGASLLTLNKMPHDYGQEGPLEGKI

C1CNCCN1
inactive: [1] | HGF (gene 3082) | [2] | [3] | [4] | [5] | [6] | [7] | [8] | [9] | [10] | [11] | [12] | [13] | MYC, MYC (gene 4609) | [14] | [15] | [16] | [17] | [18]

Nc1ccc(C(=O)O)cc1
inactive: [1] | HGF (gene 3082) | [2] | [3] | [4] | [5] | [6] | [7] | [8] | [9] | [10] | [11] | [12] | [13] | MYC, MYC (gene 4609) | [14] | [15] | [16] | [17] | [18]

Cc1ccc([N+](=O)[O-])cc1N
inactive: [1] | HGF (gene 3082) | [2] | [3] | [4] | [5] | [6] | [7] | [8] | [10] | [11] | [12] | [13] | MYC, MYC (gene 4609) | [14] | [15] | [17] | [18]
